The results in this text go back to PubChem BioAssay AID1220 (Sanford-Burnham Center for Chemical Genomics, 2008).

About 1,300 (0.68%) of roughly 190,000 compounds were called active. No stated cut-off is given here; in the data, active means inhibition above about 50%; inactive means the rest. For the sample, actives were picked, then their nearest neighbours and some compounds at random.

The target of this assay is Mannose-6-phosphate isomerase (Homo sapiens) (UniProt P34949). Description: human PMI inhibitors, high substrate, primary screen, biochemical, fluorescence intensity, high mannose 6-phosphate (AID 1220). The conditions noted are these: recombinant PMI enzyme, coupled fluorescence intensity; at 20 µM; hits give high values.
Sequence of Mannose-6-phosphate isomerase (Homo sapiens) (P34949 whole entry, looked up): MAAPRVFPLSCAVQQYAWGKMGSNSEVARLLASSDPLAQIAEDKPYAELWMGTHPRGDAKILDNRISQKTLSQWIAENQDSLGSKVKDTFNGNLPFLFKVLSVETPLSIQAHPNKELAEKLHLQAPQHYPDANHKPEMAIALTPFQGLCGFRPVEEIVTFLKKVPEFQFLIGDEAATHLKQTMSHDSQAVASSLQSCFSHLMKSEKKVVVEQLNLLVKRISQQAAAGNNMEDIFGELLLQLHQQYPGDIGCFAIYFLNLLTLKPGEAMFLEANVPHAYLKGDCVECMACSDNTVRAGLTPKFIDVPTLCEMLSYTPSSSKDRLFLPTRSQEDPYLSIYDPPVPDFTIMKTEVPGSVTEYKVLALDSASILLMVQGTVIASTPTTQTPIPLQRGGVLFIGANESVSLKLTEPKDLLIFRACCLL
As to `O=c1[nH]c2ccccc2c2ccccc12`, the inhibition is 3.6% (inactive).

`Oc1ccc(/C=N/NC(=S)Nc2cccnc2)c(O)c1`: the inhibition is -11.9% (inactive).

Consider `Cc1c(C(=O)NCC2CCCO2)oc2ccc(S(=O)(=O)N3CCCCC3)cc12` (stereo not given), for which the inhibition is -6.8% (inactive).

As for `O=C(CCCNC(=O)/C(=C\c1ccc(F)cc1)NC(=O)c1ccccc1)OCc1ccccc1`, the inhibition was 3.3% (inactive).

Regarding `Cc1ccccc1Nc1ncnc(N)n1`, the inhibition is -3.4% (inactive).

`COc1cc(C)nc(N2CCC(C(=O)NC3CCCCC3)CC2)n1`: the inhibition was 3.7% (inactive).

With `O=Cc1cc2ccccc2nc1SCCCF`, the inhibition was 4.2% (inactive).

Consider `CCc1ccc2c(c1)CCCN2C(=O)c1ccccc1C(=O)O`, for which the inhibition is -10% (inactive).

In the case of `COc1ccc(C2=NOC(C(=O)NC3CCCCC3)C2)cc1OC` (stereo not given), the inhibition is 11.9% (inactive).

For `Cc1ccc(-c2csc(NC(=O)COc3ccc(N(C)S(=O)(=O)c4ccc(C)cc4)cc3)n2)cc1`, the inhibition is 8.1% (inactive).

For `O=[N+]([O-])c1ccc(N2CCN(CCO)CC2)c2ncccc12`, the inhibition is 65% (active).

On to `COc1ccc2nc(C)cc(SCC(=O)NNC(=O)COc3cccc4ccccc34)c2c1`, for which the inhibition was -3% (inactive).

Regarding `O=C(Cn1cnc2ccccc2c1=O)Nc1ccc2c(c1)OCO2`, the inhibition is 1% (inactive).

In the case of `CN(C=[N+](C)C)c1cccc2c1C(=O)c1ccccc1C2=O`, the inhibition is 39.3% (inactive).

As for `Cc1ccc(-c2ccc(/C=N/N3C(=O)C4C5C=CC(C6CC56)C4C3=O)o2)c([N+](=O)[O-])c1` (stereo not given), the inhibition is 50.8% (active).

For the compound `CC(=O)c1ccc(N2CCN(CC(=O)N(CC(C)C)c3c(N)n(CC(C)C)c(=O)[nH]c3=O)CC2)cc1`, the inhibition was -0.1% (inactive).

For the compound `O=C(O)C1CCC(Cn2c(SCc3cc(=O)n4cc(Br)ccc4n3)nc3ccsc3c2=O)CC1` (stereo not given), the inhibition was 5.7% (inactive).

For the compound `Cc1nc2ccc(NC(=S)NC3CC3)cc2nc1C`, the inhibition is 46.4% (inactive).

`CCOC(=O)c1cnc(SC2CCc3ccccc3C2=O)nc1N` (stereo not given): the inhibition was 53% (active).

Consider `CCOc1cc(N2CCOCC2)c(OCC)cc1NC(=O)c1ccccc1`, for which the inhibition was 28.4% (inactive).

Consider `COc1ccc(N2CCC(CNC(=S)Nc3cccc(C)c3)C2)cc1` (stereo not given), for which the inhibition is 50.4% (active).

Take `COc1ccc(C(CC(=O)Nc2cc([N+](=O)[O-])ccc2OC)c2ccccc2)cc1` (stereo not given): the inhibition was 54.1% (active).

Regarding `O=C(NO)c1cc(OCC(F)(F)F)ccc1OCC(F)(F)F`, the inhibition is -2.8% (inactive).

With `O/N=C1/CCSc2ccccc21`, the inhibition was 9.7% (inactive).

On to `Cc1ccc(OCC(=O)c2cc(C)n(C3CC3)c2C)c([N+](=O)[O-])n1`, for which the inhibition was 10.6% (inactive).

Take `CCCSc1cc(NCCOC(=O)CCC)c([N+](=O)[O-])c2nonc12`: the inhibition was 50.7% (active).

As to `CC(/C=N/NC(=O)c1cc(-c2ccc(Cl)cc2)nc2ccccc12)=C\c1ccco1`, the inhibition is 11.8% (inactive).

With `COc1ccccc1C(=O)OCC(=O)Nc1ccc(Cl)cn1`, the inhibition is 6.1% (inactive).

Take `CCOc1cc(N2CCOCC2)c(OCC)cc1NC(=O)c1cc(C)cc(C)c1`: the inhibition was 40.8% (inactive).

As for `COCCNC(=O)/C(C#N)=C/c1cc(Br)c(O)c(OC)c1`, the inhibition was 15.5% (inactive).

With `CC(Nc1ccccc1)C(=O)Nc1ccc(F)cc1` (stereo not given), the inhibition was -11.4% (inactive).

As to `O=C(NCc1ccco1)C1Cc2ccccc2CN1C(=O)c1ccco1` (stereo not given), the inhibition is -0.2% (inactive).

Take `COc1ccc2nc(C(C)O)[nH]c2c1` (stereo not given): the inhibition is 13.3% (inactive).

For the compound `O=C(Cc1ccccc1)N/N=C/c1ccc(-c2ccc([N+](=O)[O-])cc2)o1`, the inhibition is 14.3% (inactive).

Turning to `Cc1ccc(C(C)C)c(OCC(=O)N2CCOCC2)c1`, the inhibition was 4.1% (inactive).

As to `CCOC(=O)Cn1c(=O)oc2cc(S(=O)(=O)Nc3c(C)cc(C)cc3C)ccc21`, the inhibition was 5.9% (inactive).

As to `Nc1ccc(CCS(N)(=O)=O)cc1`, the inhibition was -2.1% (inactive).

On to `CC(=O)c1cn(CC(=O)Nc2ccc(C)cc2C)c2ccccc12`, for which the inhibition is -0.4% (inactive).

In the case of `Cc1cc(C)n2c(Nc3ccc4c(c3)OCCO4)c(-c3ccc(C)o3)nc2n1`, the inhibition was 0.2% (inactive).

Regarding `COc1ccccc1N1CCN(c2cnccn2)CC1`, the inhibition was 5.8% (inactive).

Turning to `CN(C(=O)c1c(Br)cnn1C)C12CC3CC(CC(C3)C1)C2`, the inhibition was -2.3% (inactive).

Turning to `CN(C)c1nc(OCCOC(=O)c2ccccc2)nc(N(C)C)n1`, the inhibition is 10% (inactive).

As for `O=C(O)C1CC=CCC1C(=O)Nc1cccc(C(=O)N2CCCCC2)c1` (stereo not given), the inhibition is -20.1% (inactive).

With `COc1ccc(C(=O)O/N=C(/C)c2cccs2)cc1`, the inhibition is -4.4% (inactive).

As to `O=C1S/C(=C\c2ccc(N3CCOCC3)o2)C(=O)N1Cc1c(F)cccc1Cl`, the inhibition is 56.3% (active).

For the compound `COc1ccc(NC(C)=O)cc1NC(C)C(=O)Nc1ccc(F)cc1` (stereo not given), the inhibition is 7% (inactive).

Turning to `COc1ccc(N/C=C(\C(C)=O)c2ccc(OC)c(OC)c2)cc1OC`, the inhibition is 42.8% (inactive).

As to `COc1ccc(S(=O)(=O)CCC(=O)N2c3ccccc3CC2C)cc1` (stereo not given), the inhibition is 2% (inactive).

On to `O=S(=O)(c1ccc(Cl)cc1)N1CCN(c2ccc(N3CCOCC3)nn2)CC1`, for which the inhibition was -2.7% (inactive).

As for `CCCNC(=O)c1ccc2nc(-c3ccccc3)c(-c3ccccc3)nc2c1`, the inhibition was 11.1% (inactive).

For the compound `CNC(=O)NC(=O)C(C)OC(=O)CCCSc1nc2ccccc2s1` (stereo not given), the inhibition was 4.7% (inactive).

Consider `CNCc1ccccc1Sc1cccc(O)c1`, for which the inhibition is -1.7% (inactive).

As to `Cn1cc(S(=O)(=O)CC(=O)Nc2ccc3c(c2)OCCO3)c2ccccc21`, the inhibition was 50.9% (active).

As to `O=C(NCc1cccnc1)c1ccc(COc2cccc3ccccc23)o1`, the inhibition was 53.2% (active).

As for `NC(=O)C1(N2CCCCC2)CCN(Cc2ccc(F)cc2)CC1`, the inhibition was 1.7% (inactive).

As to `O=C(Nc1ccccc1)C1=C[C@@H](c2ccc(Br)cc2)C[C@@H](OCCCCO)O1`, the inhibition is 12.2% (inactive).

As to `N#CC1=C2SCN(Cc3ccccc3)CN2C(=O)CC1c1ccc2c(c1)OCO2` (stereo not given), the inhibition is 47.4% (inactive).

As for `COc1ccc(NC(=O)COC(=O)[C@@H]2CCCN2S(=O)(=O)c2ccccc2F)c(OC)c1`, the inhibition is -1.3% (inactive).

Consider `CCOc1cc(/C=C2/C(=O)N(c3ccccc3)N=C2C)ccc1OC(=O)c1cccs1`, for which the inhibition is 17% (inactive).

`CN1CCN(c2ccc(NC(=O)c3sc4ccccc4c3Cl)cc2)CC1`: the inhibition is 10.7% (inactive).

`COc1ccc(N2CCC(CNC(=S)Nc3cccc(OC)c3)C2)cc1` (stereo not given): the inhibition was 45.4% (inactive).

Regarding `O=C(O)CCN1C(=O)/C(=C/c2ccc(-c3nc4ccccc4s3)o2)SC1=S`, the inhibition is 54.7% (active).

For `O=C(O)c1cccc(NC2=C(Cl)C(=O)c3ccccc3C2=O)c1`, the inhibition was 39.9% (inactive).

Consider `Cc1ccc(C=Nc2ccccc2C(N)=O)cc1`, for which the inhibition was 0.6% (inactive).

For `Cc1cc(N=Cc2c(O)ccc3ccccc23)no1`, the inhibition is 66.9% (active).

As a reminder, the inhibition is the relative decrease from the control value, in per cent.
